# Neddyl block – inhibitors of human cullin neddylation. P61081+Q13564. TR-FRET cullin neddylation, biochemical. inhibition, % at 25 µM. 360,000 tested, 0.58% active. AID 651699; in the data active = inhibition above about 36%
# Rpn11 block – Rpn11 (human) deubiquitinase inhibition. O00487. human 26S proteasome, Ub4-pepOG fluorescence polarization; 20S core pre-blocked with epoxomicin. 360,000 tested, 0.59% active. calls only at 20 µM;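 active = inhibition at 20 µM, scaled to each plate's controls, above about 33%, limit read from the data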
# Target sequence (O00487 whole entry, looked up): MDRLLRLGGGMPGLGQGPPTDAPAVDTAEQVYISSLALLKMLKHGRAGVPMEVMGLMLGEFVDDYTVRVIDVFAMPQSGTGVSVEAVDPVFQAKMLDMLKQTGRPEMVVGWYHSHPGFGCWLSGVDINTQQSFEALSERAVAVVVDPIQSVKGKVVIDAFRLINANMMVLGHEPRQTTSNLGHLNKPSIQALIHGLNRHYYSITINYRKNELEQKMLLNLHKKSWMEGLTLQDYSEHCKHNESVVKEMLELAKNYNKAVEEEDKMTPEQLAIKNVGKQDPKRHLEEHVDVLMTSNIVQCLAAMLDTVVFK
# PKA-R2B act – activates the human PKA-R2B holoenzyme complex; activation, % at 11.4 µM; AID 504700; PKA-R2B holoenzyme dissociation, Cy5-IP20 fluorescence polarization; R2B truncated from residue 108, S112A mutant; 0% DMSO only, 100% 113 µM cGMP; 340,000 tested, 0.079% active;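 active = activation above a cutoff set at the mean over all compounds plus 3 SD, cut at about 18% in these data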;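 note: higher means more holoenzyme dissociation and a rise in polarization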
# PKA-R1A activ – PKA-R1A complex activation. PKA-R1A dissociation, Cy5-IP20 fluorescence polarization; scaled: DMSO 0%, 113 µM cGMP 100%. activation, % at 11.4 µM. 340,000 tested, 0.083% active;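 active = percent activation above the mean of all tested compounds plus 3 SD, cut at about 19% in these data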;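 note: higher means more PKAc released from R1A so a rise in polarization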
# Rpn11 confirm – confirmation of human proteasome Rpn11 inhibitors; 1,900 tested, 29% active; inhibition, % at 20 µM; shares compounds with Rpn11 block; purified human 26S proteasome, Ub4-pepOG fluorescence polarization; proteasome pretreated with epoxomicin
# MMP-2 counter – blocks human MMP-2, flagging nonselective RPN11 hits. recombinant MMP-2, FRET peptide cleavage fluorescence. shares compounds with Rpn11 block. 1,900 tested, 4% active. AID 602330. inhibition, % at 20 µM;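 note: human MMP-2 activated beforehand with APMA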
# Thrombin inh – counter-screen for RPN11 inhibitors: inhibition of bovine thrombin. 1,900 tested, 13% active. bovine thrombin cleavage of Ub4-pepOG, fluorescence polarization. inhibition, % at 20 µM. shares compounds with Rpn11 block;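 active = mean inhibition at least 40% at 20 µM, or signal 3 deviations below plate average, so some actives read negative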
# A number is an active result; - = inactive; . = no result shown; + = active, no number; ! = a repeat was not active. An excerpt weighted towards active compounds, which were near 1.3% of everything screened. Cut-off read from the data, not from the text of the source, unless noted: active = inhibition above about 40%; inactive = the rest.
SMILES,Neddyl block,Rpn11 block,PKA-R2B act,PKA-R1A activ,Rpn11 confirm,MMP-2 counter,Thrombin inh
O=S1(=O)N[C@@H](c2ccccc2)COc2cc(Br)ccc21,-,-,-,-,.,.,.
Cc1ccc2oc(=O)c(/C=C(\O)c3ccco3)nc2c1,-,+,-,-,70,-,-
CN(C(=O)c1cccc(S(=O)(=O)N2CCOCC2)c1)c1c(N)n(Cc2ccccc2)c(=O)[nH]c1=O,-,-,-,-,.,.,.
COc1ccc(/C=C2/SC(=S)N(NS(=O)(=O)c3ccccc3)C2=O)cc1,-,-,-,-,.,.,.
N#Cc1ccccc1Cn1cc(/C=N/Nc2ccc([N+](=O)[O-])cn2)c2ccccc21,-,+,-,-,-,-,-
CCc1c(Cl)nc(N)nc1Nc1ccccc1C,-,+,-,-,-,-,-
N#Cc1ccccc1OCC(=O)OCC(=O)c1c[nH]c2ccccc12,-,-,-,-,.,.,.
Cc1c(N=C/C=C2/N(C)c3ccccc3C2(C)C)c(=O)n(-c2ccccc2)n1C,-,+!,-,-,-,-,-
CCOc1cc(/C=C2\SC(=S)N(NS(=O)(=O)c3ccc(C)cc3)C2=O)ccc1O,-,+,-,-,69,-,57
O=C(Nc1ccccc1N1CCCCC1)c1ccc(-c2cccc(Cl)c2)o1,-,-,-,-,.,.,.
Cc1nn(-c2ccccc2)c(Cl)c1/C=N/NC(=O)c1cccc(S(=O)(=O)N2CCCC2)c1,-,+,-,-,-,-,-
Cc1cccn2c(=O)c3cc(C(=O)N4CCCCC4)sc3nc12,.,-,-,-,.,.,.
Cc1cccc(C)c1NC(=O)C1(C)CN(S(C)(=O)=O)CC(=O)N1Cc1cccc(F)c1 (stereo not drawn),-,.,.,.,.,.,.
O=[N+]([O-])c1ccc(N/N=C\c2cccn2-c2ccccc2)nc1,-,+,-,-,44,-,-
Cc1cc(C)c2c(N)c3cccc(C)c3nc2n1,.,+,-,-,54,-,-
CC(Nc1ccc(Br)cn1)c1cc(Cl)ccc1O (stereo not drawn),-,+,-,-,-,-,-
COc1ccc(S(=O)(=O)N2CCOCC2)cc1NC(=O)CCCOc1ccc(C(C)=O)cc1,-,-,-,-,.,.,.
CC[n+]1c(/C=C2\Sc3ccccc3N2C)ccc2cccc(C)c21,-,+,-,-,96,-,157
CC(C)N(C(=O)C[n+]1ccc(/C=N/O)cc1)C(C)C,-,+,-,-,-,-,-
O=C(CCN1Cc2ccccc2C1)c1ccc2c(c1)OCCO2,-,-,-,-,.,.,.
O=C(NCc1ccc(Cl)cc1)c1ccc(OCC2CCCO2)cc1 (stereo not drawn),-,+,-,-,-,-,-
O=C(O)CCN1CCN(S(=O)(=O)c2ccc3ccccc3c2)CC1,-,-,-,-,.,.,.
Nc1cc(=O)[nH]c(SCC(=O)N2N=C(c3ccc(Cl)cc3)CC2c2ccco2)n1 (stereo not drawn),-,+,-,-,-,-,-
CCOC(=O)C1CCCN(C2=NC(=O)/C(=C/c3ccc(O)c(OC)c3)S2)C1 (stereo not drawn),-,+,-,-,43,-,-
O=C(N/N=C/c1sc(=O)n(Cc2ccc(Br)cc2)c1Cl)c1ccco1,-,+,-,-,-,48,-
SMILES,Neddyl block,Rpn11 block,PKA-R2B act,PKA-R1A activ,Rpn11 confirm,MMP-2 counter,Thrombin inh
COc1cc(-c2noc(C3CCCN(C(=O)c4ccccc4)C3)n2)cc(OC)c1OC (stereo not drawn),-,-,-,-,.,.,.
CCCCCCCCCCCCCCCC[N+](C)(C)Cc1ccc(F)cc1,-,+,-,-,88,-,-
CS(=O)(=O)c1ccc(Cl)c(NC(=O)CCCc2nc3ccccc3c(=O)[nH]2)c1,-,-,-,-,.,.,.
COc1ccc(-n2ccc(=O)c(C(=O)Nc3ccc(S(=O)(=O)Nc4nccs4)cc3)n2)cc1,-,+,-,-,-,68,-
COc1ccccc1C(=O)OCCNC(=O)Cn1cnc2c1c(=O)n(C)c(=O)n2C,-,-,-,-,.,.,.
Cn1ncc(Cl)c1C(=O)Nc1cc(C(F)(F)F)ccc1F,-,+,-,-,-,-,-
Cc1cc(N/N=C/c2ccc([N+](=O)[O-])o2)nc2ccccc12,-,+,-,-,-,-,-
O=S(=O)(NCc1cccs1)c1ccc(Br)cc1,-,-,-,-,.,.,.
CSc1ccc(/C=C/C(=O)c2c(O)cc(C)oc2=O)cc1,-,+,-,-,70,-,131
Oc1ccc(Cl)c2cccnc12,-,-,-,-,.,.,.
CCCSc1nc2cc(C)c(C)cc2n1CC(C)O (stereo not drawn),-,-,-,-,.,.,.
CC(=O)Oc1ccc(C#C/C=C2\c3ccccc3C(=O)N2c2ccccc2)cc1,-,+,-,-,51,-,-
O=C(CCC(=O)Nc1ccccc1Cl)NNC(=O)c1ccco1,-,+,-,-,-,-,-
Cc1cccc(N=C2NC(=O)/C(=C/C=C/c3ccco3)S2)c1C,-,+,-,-,-,47,-
COc1cc(/C=C2\SC(=S)N(NS(=O)(=O)c3ccc(C)cc3)C2=O)ccc1O,-,+,-,-,83,-,90
NC(=O)N/N=C/c1ccc(-c2ccc(S(=O)(=O)Nc3ncccn3)cc2)o1,-,-,-,-,.,.,.
O=C(c1ccccc1)C1C(c2ccccc2)C1[N+](=O)[O-] (stereo not drawn),-,-,-,-,.,.,.
O=C(Nc1cccc2nsnc12)c1ccc(-c2cccc(Cl)c2)o1,.,+,-,-,-,-,-
Cc1ccc(CNC(=O)CCn2nc(-c3ccc(Cl)cc3)ccc2=O)cc1,-,-,-,-,.,.,.
COc1ccc(N2CCN(C(=O)c3ccc4c(c3)NC(=O)C(CSCc3ccccc3F)N4)CC2)cc1 (stereo not drawn),-,+,-,-,-,-,-
CCCn1cc(CN2CCN(Cc3ccc(C)o3)C(CCO)C2)c(C)n1 (stereo not drawn),-,-,-,-,.,.,.
CCc1nccn1CCC(=O)N1CCc2c([nH]c3ccccc23)C1CC(C)C (stereo not drawn),-,-,-,-,.,.,.
COc1cc(/C=C2\SC(=S)N(NS(=O)(=O)c3ccccc3)C2=O)ccc1O,-,+,-,-,50,-,52
CCOc1cc(/C=C(\C#N)C(=O)Nc2cccc(C(=O)O)c2)ccc1OCc1ccc(Br)cc1,-,+,-,-,-,-,-
Cc1cccc(C(O)C(O)c2cccc(C)n2)n1 (stereo not drawn),-,+,-,-,-,-,-
CCn1c(=O)c2[nH]c(SC)nc2n(CC)c1=O,-,-,-,-,.,.,.
